# Reference: PubChem BioAssay AID1645887 (National Center for Advancing Translational Sciences (NCATS), 2021)
# Several values for one entry are separate records, joined by “and”; a condition that tells them apart may be missing. Equal entries are not always repeated. Hit rate of the full screen: of about 16,000 compounds, about 40 (0.2%) were called active. Another 1% or so got no clear call; they are omitted. The call rests on the fitted dose curve; in most records, active means well fitted activation curve with a large enough effect; inconclusive means small, poorly fitted or top-dose-only effect, or another doubt; inactive means no such curve, though single readings can be large or run the other way. What follows is part of a selection rich in actives, with near analogues and random picks from the rest. Some compounds were tested as several samples or in several runs, with calls that do not always agree.
# Biological target: Rap guanine nucleotide exchange factor 4 (Homo sapiens) (UniProt Q8WZA2)
# Test: Validation qHTS for agonist of cAMP-regulated guanine nucleotide exchange factor 4 (EPAC2);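 on activation: exchange makes BODIPY-GDP fluorescence drop when released from Rap1B; series mostly up to about 150 µM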
# Conditions: EPAC2 Rap1B BODIPY-GDP exchange, fluorescence; activation: stronger effect = higher value
# From the text: Principle Investigator: Xiaodong Cheng Ph.D.
# The University of Texas Medical Branch, […], TX
# In multi-cellular eukaryotic organisms, the effects of cAMP are transduced by two ubiquitously-expressed intracellular cAMP receptors, the classic protein kinase A/cAMP-dependent protein kinase (PKA/cAPK) and the more recently discovered exchange protein directly activated by cAMP/cAMP-regulated guanine nucleotide exchange factor (EPAC/cAMP-GEF). Both PKA and EPAC are ubiquitously expressed in all tissues, and an increase in intracellular cAMP levels will lead to the activation of both PKA and EPAC. Therefore, careful dissections of the individual role and relative contribution of EPAC and PKA within the overall cAMP signaling in various model systems are critical for further elucidating the mechanism of cAMP signaling. To date no EPAC-specific antagonists and agonist, as well as isoform-specific agonists have been reported, and developing EPAC-specific pharmacological probes to determine the physiological functions that EPAC play in the overall cAMP-mediated signaling remains a major challenge within the research field. Furthermore, identified regulators of EPAC may lead to new mechanism-based therapeutic strategies specifically targeting the EPAC / cAMP-signaling components as EPAC has been implicated to play important roles in major human pathological conditions such as diabetes, heart disease, and cancer.
# This qHTS will be used to screen the Molecular Libraries Small Molecule Repository (MLSMR) as a concentration-titration series using the NCGC unique quantitative screening (qHTS) platform to find activators for EPAC1. In addition, this assay will also be used as a counterscreen for the EPAC2 qHTS. This fluorescent based assay is developed and validated for EPAC1 that measures exchange using EPAC effector Rap1 complex with BODIPY-GDP, a GDP analog with a tethered fluorophores. Activators are identified by monitoring the change in fluorescence signal as the exchanged free BODIPY-GDP has a reduced fluorescence compared to Rap1-bound BODIPY-GDP. Increase in signal (activation) is the desired outcome for the EPAC1 agonist while no activity in this assay is desired for the EPAC2 agonist counterscreen.
# [1] de Rooij, J., Zwartkruis, F. J., Verheijen, M. H., Cool, R. H., Nijman, S. M., Wittinghofer, A., and Bos, J.L. (1998) Nature 396, 474-477.
# Briefly, three uL of reagents (100 nM EPAC2, 250 nM RAP1B-BODIPY-GDP, 50 uM GDP) were dispensed into a 1536-well Greiner black solid-bottom medium binding assay plate. Controls and test compounds (23 nL) were transferred to the plate via a Kalypsys pin tool equipped with a 1536-pin array. The plates were centrifuged at 1,000 rpm for 15 seconds followed by 5 minute incubation at room temperature. The assay plates were read at 5 minute intervals for 30 minutes in the ViewLux plate reader using 480nm excitation and 540nm emission filters. The results were normalized to the agonist positive control of 6.5 mM cAMP.
# On the % scale 0 is the no-effect control and ±100 the full control effect; potency means the concentration at half of the fitted maximal effect.
# Rap guanine nucleotide exchange factor 4 (Homo sapiens), sequence (Q8WZA2 whole entry, looked up): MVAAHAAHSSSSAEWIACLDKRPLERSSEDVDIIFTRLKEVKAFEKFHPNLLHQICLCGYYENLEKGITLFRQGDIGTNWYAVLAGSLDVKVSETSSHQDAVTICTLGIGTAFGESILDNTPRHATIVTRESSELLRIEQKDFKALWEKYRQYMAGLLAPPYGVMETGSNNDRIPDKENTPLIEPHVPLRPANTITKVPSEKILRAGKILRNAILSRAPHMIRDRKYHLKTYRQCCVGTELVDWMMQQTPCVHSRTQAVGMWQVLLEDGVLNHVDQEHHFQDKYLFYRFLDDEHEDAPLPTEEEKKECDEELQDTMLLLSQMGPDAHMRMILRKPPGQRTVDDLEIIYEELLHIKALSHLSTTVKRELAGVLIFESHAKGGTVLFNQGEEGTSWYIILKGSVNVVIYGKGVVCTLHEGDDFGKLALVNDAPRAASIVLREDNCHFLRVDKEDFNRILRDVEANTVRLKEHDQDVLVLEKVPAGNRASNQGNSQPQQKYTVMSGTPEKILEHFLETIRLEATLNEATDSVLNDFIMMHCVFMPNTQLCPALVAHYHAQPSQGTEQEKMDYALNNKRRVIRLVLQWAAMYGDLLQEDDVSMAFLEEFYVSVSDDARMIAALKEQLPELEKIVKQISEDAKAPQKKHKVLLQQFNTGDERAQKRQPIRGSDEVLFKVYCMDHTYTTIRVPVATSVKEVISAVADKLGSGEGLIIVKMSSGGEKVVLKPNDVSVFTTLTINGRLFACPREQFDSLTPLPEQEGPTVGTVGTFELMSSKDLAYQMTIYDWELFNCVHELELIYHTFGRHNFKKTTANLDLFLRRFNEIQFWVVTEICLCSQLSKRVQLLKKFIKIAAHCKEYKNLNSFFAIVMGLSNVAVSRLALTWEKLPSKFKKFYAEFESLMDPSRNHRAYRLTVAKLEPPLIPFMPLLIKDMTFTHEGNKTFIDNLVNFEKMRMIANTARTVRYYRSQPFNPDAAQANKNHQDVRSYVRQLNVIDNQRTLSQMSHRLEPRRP
SMILES,Potency,activation
CN1CCCC2(CCN(C(=O)c3ccco3)CC2)C1,–,0.865% (inactive)
NC(N)=NCCCCCCCCCCN=C(N)N,–,-12% (inactive) and 0.499% (inactive)
CN1C2CC(OC(=O)C(CO)c3ccccc3)CC1C(O)C2 (configuration not stated),–,-0.713% (inactive)
COc1cc(C[C@@H](C)N)c(OC)cc1C,–,-5.23% (inactive)
Cc1cc(O)ccc1Cl,–,-10.1% (inactive) and -9.14% (inactive)
CCOC(=O)[C@]12Cc3c(cc(OC)c(OC)c3OC)[C@H]1N(Cc1ccccc1)C(=O)c1ccccc12,–,-19.3% (inactive)
O=S(=O)(O)c1cc(O)ccc1O,–,-9.91% (inactive)
c1cnc(N2CC3(CCNCC3)C2)nc1,–,2.58% (inactive)
Nc1ccc(N=Nc2ccccc2)cc1,–,-19.5% (inactive)
CC(C)C[C@H](NC(=O)[C@H](Cc1ccccc1)NC(=O)CNC(=O)[C@H](CO)NC(=O)[C@@H](N)Cc1ccc(O)cc1)C(=O)N[C@H](C(=O)O)[C@H](C)O,–,9.65% (inactive)
C[C@H]1[C@@H]2Cc3ccc(O)cc3[C@@]1(C)CCN2C,–,-8.04% (inactive)
C[C@]12CCC3C(CC[C@H]4C[C@H](O)CC[C@]34C)[C@@H]1CC[C@@H]2C(=O)CO (some centres not stated),–,-7.64% (inactive)
NCC(O)c1cccc(O)c1 (configuration not stated),–,-5.63% (inactive)
O=C1/C(=C/c2ccc(N(CCCl)CCCl)cc2)Cc2ccccc21,–,-1.94% (inactive)
[O]=[Cd],–,-0.16% (inactive)
CC1(C)C(O)CC(=O)[C@]2(C)C1CC(=O)[C@]1(C)C2CC[C@@]2(C)C(c3ccoc3)OC(=O)C3O[C@@]321 (some centres not stated),–,-10.4% (inactive)
O=C1OC2(c3cc(Br)c(O)cc3Oc3c2cc(Br)c(O)[c]3[Hg])c2ccccc21 (configuration not stated),3.98 µM (active),–
CC(C)(C)c1cc(O)ccc1O,56.2 µM (active),-17% (inactive)
CC1=NN=C(c2ccc(N)cc2)c2cc3c(cc2C1)OCO3,89.1 µM (active),-34.2% (inactive)
CN1CCC2(CC1)CCN(C(=O)c1ccco1)CC2,–,1.62% (inactive)
COc1ccc2c3c([nH]c2c1)C(C)=NCC3,–,23% (inactive) and -2.23% (inactive) and 8.55% (inactive)
COc1ccc2[nH]cc(CCN(C(C)C)C(C)C)c2c1,–,-8.55% (inactive)
CCN1C[C@]2(COC)CC[C@H](OC)[C@@]34C5C[C@@H]6[C@@H](OC)C[C@@]7(OCO[C@@]7([C@@H](O)C23)[C@@H]14)C5[C@H]6OC (some centres not stated),–,-3.22% (inactive)
CC1=NCCc2c1[nH]c1cc(O)ccc21,100 µM (active),–
O=c1[nH]cc(N(CCCl)CCCl)c(=O)[nH]1,100 µM (active),–
